# According to PubChem BioAssay AID588835 (The Scripps Research Institute Molecular Screening Center, 2011):
# Activity calls are given as the source filed them. The rule behind the calls is not given here.
# Molecular target: Prolyl endopeptidase (Mus musculus) (UniProt Q9QUR6)
# Assay: in situ PREP and ABHD6 off-target inhibition, dose response, selectivity assay for PME-1 inhibitor project, cell-based, fluorescence, gel-based ABPP (AID 588835)
# Conditions: in situ gel-based competitive ABPP; series mostly up to 10 µM
# Sequence of Prolyl endopeptidase (Mus musculus) (Q9QUR6 whole entry, looked up): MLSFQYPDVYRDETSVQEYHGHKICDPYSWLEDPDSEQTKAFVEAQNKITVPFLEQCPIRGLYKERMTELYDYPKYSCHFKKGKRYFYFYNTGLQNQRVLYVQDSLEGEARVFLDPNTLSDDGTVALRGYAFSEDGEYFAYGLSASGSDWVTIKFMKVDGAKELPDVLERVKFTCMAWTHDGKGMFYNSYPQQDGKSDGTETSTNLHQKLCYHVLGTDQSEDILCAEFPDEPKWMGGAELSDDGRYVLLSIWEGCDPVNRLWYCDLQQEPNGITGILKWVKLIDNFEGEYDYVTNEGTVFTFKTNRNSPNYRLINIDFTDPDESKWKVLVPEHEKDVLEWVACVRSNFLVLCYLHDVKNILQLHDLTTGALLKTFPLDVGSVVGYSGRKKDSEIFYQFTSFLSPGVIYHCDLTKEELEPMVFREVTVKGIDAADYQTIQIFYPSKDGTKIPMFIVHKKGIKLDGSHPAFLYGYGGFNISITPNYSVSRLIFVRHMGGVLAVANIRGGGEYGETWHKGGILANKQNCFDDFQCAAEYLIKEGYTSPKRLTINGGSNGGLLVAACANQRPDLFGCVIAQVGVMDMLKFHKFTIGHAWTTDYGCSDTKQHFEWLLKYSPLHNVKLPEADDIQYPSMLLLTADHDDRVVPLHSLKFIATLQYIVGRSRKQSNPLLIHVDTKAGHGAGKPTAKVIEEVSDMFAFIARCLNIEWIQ
smiles,measurement,value
CC[C@@]1(c2ccc(C)cc2)C(=O)N(C(=O)OC(C)C)N1C(=O)OC(C)C,outcome,inactive
